The full ranking holds about 33,000 sequences; the median of “E-score (-0.5 to 0.5)” is about -0.015, and the highest 2% start at about 0.3. This excerpt belongs to a sample that is enriched for the highest values.
target: T1, Abf1 (UniProt P14164); experiment: PBM E-score (8-mer binding enrichment) (E-score (-0.5 to 0.5)); higher = stronger / more preferred TF binding; details: protein concentration: 200 nM; construct: GST-full length
T1 sequence: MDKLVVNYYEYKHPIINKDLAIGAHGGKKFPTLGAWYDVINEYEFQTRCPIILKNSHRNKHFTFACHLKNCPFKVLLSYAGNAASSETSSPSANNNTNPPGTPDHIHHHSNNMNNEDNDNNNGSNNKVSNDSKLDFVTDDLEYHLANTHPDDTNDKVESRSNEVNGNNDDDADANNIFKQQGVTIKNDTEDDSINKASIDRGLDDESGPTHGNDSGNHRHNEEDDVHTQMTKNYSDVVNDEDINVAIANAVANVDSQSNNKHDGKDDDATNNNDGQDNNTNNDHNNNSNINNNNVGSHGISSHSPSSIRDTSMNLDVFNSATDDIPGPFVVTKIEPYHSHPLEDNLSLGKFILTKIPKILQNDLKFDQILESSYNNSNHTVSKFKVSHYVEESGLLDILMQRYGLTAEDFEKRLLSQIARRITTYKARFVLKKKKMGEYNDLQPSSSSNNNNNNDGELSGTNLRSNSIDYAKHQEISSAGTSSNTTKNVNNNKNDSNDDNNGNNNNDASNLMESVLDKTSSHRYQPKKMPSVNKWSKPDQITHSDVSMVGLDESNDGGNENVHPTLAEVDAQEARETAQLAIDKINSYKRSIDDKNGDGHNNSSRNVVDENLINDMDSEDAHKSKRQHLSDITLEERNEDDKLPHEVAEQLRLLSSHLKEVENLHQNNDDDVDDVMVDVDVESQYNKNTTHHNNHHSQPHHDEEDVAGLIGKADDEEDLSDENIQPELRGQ
Protocol: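 Universal 'all 10-mer' protein binding microarrays (Agilent AMADID 015681) probed with GST-tagged S. cerevisiae TFs (full-length or DBD) made by in vitro transcription/translation (PURExpress), about 100-200 nM. Bound TF was detected with fluorescent anti-GST. Each ungapped 8-mer (which stands for itself and its reverse complement) is scored by the PBM enrichment score (E-score), a modified Wilcoxon-Mann-Whitney statistic from -0.5 to +0.5, computed with the Universal PBM Analysis Suite. Scale: above 0.35 generally sequence-specific binding.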

In order of rising “PBM E-score” value:
1. CAATGCGG  -0.281
2. CCTGTGTC  -0.275
3. CTCCATGC  -0.265
4. GGACCCCC  -0.249
5. AAGAGAGT  -0.24
6. GAAGGGTC  -0.227
7. GGCTCTCA  -0.224
8. AGAGACCC  -0.221
9. GAACTCTC  -0.211
10. AGACCTAA  -0.206
11. CGGAGAAC  -0.184
12. GAGCCTGA  -0.165
13. CCGCAGTC  -0.165
14. CTGGTAAA  -0.16
15. GGCCGGCA  -0.157
16. AACACTGA  -0.142
17. CTGCCCTA  -0.132
18. ACCTCTGG  -0.129
19. CCGGGCCG  -0.129
20. CTGCCGAC  -0.121
21. CTACATAA  -0.118
22. AAAGAAGG  -0.118
23. AGTTGAGG  -0.116
24. GAATGAAC  -0.112
25. AACCTGGC  -0.112
26. AGCTTGAA  -0.106
27. AATTGTCC  -0.0973
28. CTACGTGC  -0.0934
29. GTGGACAC  -0.0874
30. GAATGAAA  -0.0868
31. CAATGAGA  -0.0863
32. TGAGAGCA  -0.0853
33. AAGATGAA  -0.083
34. ACAACGCT  -0.0795
35. CTCAGCCA  -0.0785
36. GATCGACC  -0.0655
37. CAATCTAC  -0.0654
38. GCCATAGC  -0.055
39. GGACAAAA  -0.0523
40. AGCTACCC  -0.0429
41. AGACATAA  -0.0415
42. GGACATAA  -0.032
43. CAATGCCG  -0.0313
44. TCTCTCCA  -0.031
45. TCGGTGCA  -0.0272
46. CTTACGGC  -0.0264
47. CAATGAAC  -0.0206
48. ACATACGC  -0.0157
49. ACCTTTTG  -0.00807
50. ACCAAGAA  -0.00575
51. CGCGTGAG  0.00035
52. AACACCAC  0.00166
53. AAACCGGA  0.00218
54. AAGATGAG  0.00927
55. GGTATTGA  0.00996
56. AAATGAGG  0.0174
57. CACCAATG  0.0285
58. GGTATTTA  0.0301
59. ACTTCAAG  0.0326
60. ACATACGT  0.033
61. ATGGCGAG  0.0386
62. GCATACGA  0.0403
63. CCCTACGA  0.041
64. ACGCTAGT  0.043
65. ACTAAAAG  0.0434
66. GAATGAGA  0.0436
67. GAACGCGC  0.0459
68. GTAGATAC  0.0486
69. TAAATGCA  0.0499
70. GAATGAGC  0.051
71. TAGGTCAA  0.0576
72. CAGATGAC  0.058
73. TTTTAAAA  0.0597
74. TGACTTAA  0.061
75. CCGCCGTA  0.0615
76. AGTGGATA  0.0619
77. ACTCCTAC  0.0623
78. TAATGAGA  0.0631
79. GATCTTGC  0.0639
80. CTAAATTA  0.0644
81. CCACGAAG  0.0703
82. ATATAAAC  0.0743
83. ACGGACGG  0.077
84. AGTAACGG  0.0792
85. GATCCTGC  0.0793
86. ACTCGTCT  0.0807
87. AGTATTGA  0.0838
88. CGTATCAG  0.0845
89. ATACAAAA  0.0848
90. CTCGGGAA  0.0853
91. AGGCCGTG  0.092
92. AGCACGGC  0.0922
93. CATTGCCG  0.0936
94. CCTATTTC  0.095
95. GCTAGTAC  0.0984
96. CGCGCAGA  0.103
97. ATAAATAG  0.104
98. CAATGATG  0.106
99. ACATACTA  0.109
100. ATAAATTG  0.115
101. ACCGTACC  0.118
102. CGTAGAAC  0.118
103. ACATGATG  0.119
104. TAATGAAA  0.12
105. TCATTCGA  0.129
106. CGACTATA  0.129
107. CTACAAAA  0.139
108. GAGATGAC  0.141
109. ACGGGTCC  0.142
110. CCACGATA  0.143
111. ATATAAAG  0.146
112. AGTCATGA  0.149
113. AGTATTTA  0.152
114. AACCACAT  0.182
115. CGGATATA  0.185
116. AGCGTGAC  0.186
117. TTACATAA  0.197
118. ACGATGAA  0.2
119. AGTATTTC  0.209
120. AAATGAAA  0.214
121. CCACGAAA  0.216
122. AACGTACG  0.222
123. CTCGTGAA  0.224
124. AAATGATC  0.228
125. GCCTACGA  0.239
126. GAATCGTC  0.239
127. CGACAAAA  0.241
128. ATAAATAA  0.246
129. ACACGATC  0.25
130. ATCGTGAC  0.255
131. TACCGTCA  0.262
132. ACGATGAC  0.264
133. GCATGATA  0.268
134. GATTGTCA  0.268
135. AAATGATT  0.275
136. CCATACGG  0.281
137. ACGCCGTC  0.282
138. CCATACGA  0.283
139. ACATGATC  0.292
140. GCCGTACA  0.294
141. ACATACGG  0.3
142. ATATAAAT  0.3
143. CGCGTGAC  0.303
144. TGACAAAA  0.304
145. AAGATGAT  0.304
146. CGTATTGA  0.307
147. CAATGATC  0.31
148. AAGATGAC  0.313
149. ACATGATA  0.315
150. CGTATTTC  0.316
151. ATAAATAT  0.316
152. AAATGATG  0.318
153. GAATGATC  0.32
154. CAATGATA  0.322
155. ACGATGAT  0.322
156. GTACATAA  0.324
157. TCATACGA  0.328
158. CCGCCGTC  0.334
159. CCACGATC  0.335
160. CGTATTTA  0.335
161. AATTGTCA  0.335
162. CCACGAAC  0.338
163. CTCGTGAC  0.344
164. GTACAAAA  0.344
165. TCCTACGA  0.347
166. TAATGATA  0.348
167. TGACATAA  0.351
168. GCCGTACC  0.356
169. ACATACGA  0.356
170. ATAAATTA  0.362
171. TCCGTACA  0.368
172. GAATGATA  0.397
173. AAATGATA  0.409

Source: the supplement of paper PMC3334620
